Assay outcomes (PubChem BioAssay)
Chlamy TAG: algal TAG accumulation induction; Chlamydomonas reinhardtii TAG, Nile Red fluorescence, 72 h; calls only at 10 µM (by protocol); 44,000 tested, 0.84% active; call rule not given here;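 further: hits raise Nile Red signal meaning more stored TAG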
Starred values were filed as active, the others as inactive; i = inactive; + = active, no number. Shown is part of a subset that was picked to be rich in hits.

SMILES | Chlamy TAG
CSc1ccc(CN2CCN(c3cccc(C)c3C)CC2)cc1 | i
COc1ccc(CNCCc2cccc(Cl)c2)cc1OC | i
COc1cc(CN2CCN(C)CC2)cc(OC)c1 | i
OCCN1CCN(Cc2ccccc2)CC1 | i
COc1cc(CN2CCN(Cc3ccccc3)CC2)cc(OC)c1 | +
COc1ccccc1N1CCN(Cc2cc(C)ccc2C)CC1 | i
Fc1ccccc1N1CCN(Cc2ccccc2)CC1 | i
Clc1cccc(N2CCN(Cc3ccccc3Cl)CC2)c1 | i
CCOc1ccc(CN2CCN(c3ccc(F)cc3)CC2)cc1 | +
Fc1ccc(CN2CCN(c3ccccc3Cl)CC2)cc1 | +
O=[N+]([O-])c1ccc(CN2CCN(c3ccc(F)cc3)CC2)cc1 | +
Cc1cccc(-n2c(/C=C/c3ccccc3)nc3ccccc3c2=O)c1 | i
c1ccc(CN2CCN(c3ccccc3)CC2)cc1 | i
Fc1ccc(CN2CCN(c3ccccc3)CC2)cc1 | i
Oc1cccc(CN2CCN(c3ccc(F)cc3)CC2)c1 | i
COc1cccc(CN2CCN(Cc3ccccc3)CC2)c1 | i
COc1cccc(N2CCN(Cc3cccc(Br)c3)CC2)c1 | i
CCC(C)N1CCN(Cc2ccccc2)CC1 (stereo not given) | i
O=[N+]([O-])c1cccc(CN2CCN(c3ccc(Cl)cc3)CC2)c1 | i
Cc1cccc(-n2c(-c3cccnc3)nc3ccccc3c2=O)c1 | i
CC(=O)c1ccc(N2CCN(Cc3ccc(Br)cc3)CC2)cc1 | i
COc1ccc(CN2CCN(c3ccccc3)CC2)cc1O | i
COc1ccc(O)c(CN2CCN(Cc3ccc(Cl)cc3)CC2)c1 | i
COc1ccc(-c2nc3ccccc3c(=O)n2-c2ncccc2C)cc1 | i
O=[N+]([O-])c1ccc(CN2CCN(Cc3ccccc3F)CC2)cc1 | +
SMILES | Chlamy TAG
O=[N+]([O-])c1ccc(N2CCNCC2)cc1N1CCOCC1 | i
Oc1ccc(CN2CCN(Cc3ccccc3)CC2)cc1 | +
OCCN1CCN(Cc2ccc(Cl)cc2)CC1 | i
Cc1ccc(C)c(N2CCN(Cc3cccc([N+](=O)[O-])c3)CC2)c1 | i
CN(C)c1ccc(CN2CCN(c3ccc(F)cc3)CC2)cc1 | i
COC1CCCCC1NC1CCCCC1 (stereo not given) | i
OCCN1CCN(Cc2ccc(F)cc2F)CC1 | i
C(#CCN1CCOCC1)COc1ccccc1 | i
Cc1ccccc1N1CCN(Cc2ccc(F)cc2)CC1 | +
Cc1ccc(CN2CCN(C)CC2)cc1 | i
CN1CCN(Cc2ccc(Cl)cc2)CC1 | i
C(#CCN1CCCCC1)COc1ccccc1 | +
O=[N+]([O-])c1ccc(N2CCN(Cc3ccc(F)c(Br)c3)CC2)cc1 | i
O=[N+]([O-])c1ccc(NCC(O)c2ccccc2)c2ncccc12 (stereo not given) | i
COc1ccc(CN2CCN(c3ccc(F)cc3)CC2)cc1OC | i
CCOc1ccccc1NC(=O)C(Cl)(Cl)Cl | i
Nc1ccc(Cl)cc1C(=O)c1ccccc1 | i
O=C1CC(=O)N(c2ccc(I)cc2)C(=O)N1 | i
CCOc1ccccc1CN1CCN(c2ccccc2OC)CC1 | i
CN(CCc1ccccc1)Cc1cccc([N+](=O)[O-])c1 | i
Cc1cccc(N2CCN(Cc3ccccc3)CC2)c1C | i
COc1ccccc1N1CCN(Cc2ccc(F)cc2)CC1 | +
COc1ccc(CCN(C)Cc2cccc([N+](=O)[O-])c2)cc1OC | i
Brc1cccc(CN2CCCCC2c2cccnc2)c1 (stereo not given) | i
COc1ccccc1CNCCc1ccc(OC)c(OC)c1 | i
SMILES | Chlamy TAG
COc1ccccc1N1CCN(Cc2ccc(F)c(Br)c2)CC1 | i
Cc1ccccc1N1CCN(Cc2ccc(N(C)C)cc2)CC1 | i
COc1ccc(OC)c(CNCCc2ccc([N+](=O)[O-])cc2)c1 | +
O=C(Cc1ccccc1)N1CCN(Cc2ccc([N+](=O)[O-])cc2)CC1 | i
COc1cc(CN2CCN(c3ccccc3)CC2)cc(Br)c1O | i
CC1(C)[C@H]2CC=C(CN3CCOCC3)[C@@H]1C2 | i
CN1CCN(Cc2cc(F)ccc2F)CC1 | i
CCc1ccc(CN2CCN(CCO)CC2)cc1 | +
CN1CCN(Cc2cccc([N+](=O)[O-])c2)CC1 | i
CN(C)c1ccc(CN2CCN(c3ccccc3Cl)CC2)cc1 | i
COc1ccc(N2CCN(Cc3ccc([N+](=O)[O-])cc3)CC2)cc1 | i
COc1ccccc1N1CCN(Cc2ccc(O)cc2)CC1 | +
CCOc1ccc(CN2CCN(c3ccccc3C)CC2)cc1 | +
Cc1ccc(CN2CCN(c3cccc(C)c3C)CC2)cc1 | i
Nc1ccc(Br)cc1C(=O)c1ccccc1F | i
CC(C)N1CCN(Cc2cccc(F)c2)CC1 | i
Fc1ccc(N2CCN(CCc3ccccc3)CC2)cc1 | +
O=[N+]([O-])c1ccc(CN2CCN(Cc3ccccc3)CC2)cc1 | +
CCC(C)N1CCN(C(=O)COc2ccc(Br)cc2)CC1 (stereo not given) | i
CCc1nc2ccc(Br)cc2c(=O)n1-c1ccc(Cl)cc1 | i
COc1ccccc1N1CCN(Cc2ccccc2)CC1 | i
COc1cc(CN2CCN(c3cccc(Cl)c3)CC2)cc(Br)c1O | i
COc1ccc(N2CCN(Cc3ccc(F)cc3)CC2)cc1 | i
CCOc1cc(CN2CCN(c3ccc(F)cc3)CC2)ccc1O | i
COc1ccc(CN2CCN(c3ccccc3OC)CC2)cc1O | i
